Measurements reported in PubChem BioAssay (NCI).
This is part of a sample that, as a whole, favours compounds with a hit. Of some 79,000 tested, about 15% had one in any assay. Active and inactive are the calls of the source. No stated cut-off is given here; in the data, active means growth inhibition above about 70%; inactive means the rest.

Tests used:
[1] = NCI Yeast Anticancer Drug Screen. Data for the rad52 strain (AID 147);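 further: 0% = growth of vehicle-treated control cultures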; conditions: S. cerevisiae rad52 mutant growth inhibition, stronger effect = higher value
Method in brief: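 Here a repair-compromised yeast strain receives each compound; its growth is then quantified and normalised to vehicle-only controls.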

[2] = NCI Yeast Anticancer Drug Screen. Data for the wt1 strain (AID 149);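 further: 0% = growth of vehicle-treated wt1 cultures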; conditions: S. cerevisiae wt1 strain (SPY 50644) growth inhibition, stronger effect = higher value
Method in brief: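 wt1 yeast, compound-treated; % growth inhibition vs vehicle control.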

[3] = NCI Yeast Anticancer Drug Screen. Data for the rad50EPP+ strain (AID 151);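 further: 0% = growth of vehicle-treated control cultures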; conditions: S. cerevisiae rad50 mutant strain, stronger effect = higher value
Method in brief: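 Read-out is yeast growth inhibition relative to vehicle; cells used were the rad50EPP+ strain.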

[4] = NCI Yeast Anticancer Drug Screen. Data for the mgt1 strain (AID 153); conditions: S. cerevisiae mgt1 mutant growth inhibition, stronger effect = higher value
Method in brief: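 Measured: inhibition of mgt1 yeast growth by compound, normalized to vehicle-treated cultures.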

[5] = NCI Yeast Anticancer Drug Screen. Data for the rad50 strain (AID 155);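 further: 0% = growth of vehicle-only cultures of the same strain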; conditions: S. cerevisiae rad50 strain growth inhibition, stronger effect = higher value
Method in brief: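 Genetically altered yeast (DNA repair pathway); compound treatment; growth inhibition vs vehicle ctrl.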

[6] = NCI Yeast Anticancer Drug Screen. Data for the mec2-1 strain (AID 157); conditions: S. cerevisiae mec2-1 strain, stronger effect = higher value
Method in brief: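 Using mec2-1 yeast: add compound, measure growth, express inhibition versus vehicle-treated cultures.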

[7] = NCI Yeast Anticancer Drug Screen. Data for the rad14 strain (AID 159);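 further: 0% = growth of vehicle-treated control cultures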; conditions: S. cerevisiae rad14 strain growth inhibition, stronger effect = higher value
Method in brief: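 Test compounds were applied to a repair-deficient yeast strain. Its growth was then compared with that of cultures given vehicle alone, and inhibition was expressed relative to those controls.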

[8] = NCI Yeast Anticancer Drug Screen. Data for the sgs1 mgt1 strain (AID 161);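 further: 0% = growth of cultures given vehicle only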; conditions: S. cerevisiae sgs1 mgt1 strain, stronger effect = higher value
Method in brief: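 Yeast cells carrying a defined DNA-repair defect were exposed to test compounds. Growth inhibition was measured relative to vehicle-treated controls.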

[9] = NCI Yeast Anticancer Drug Screen. Data for the CLN2oe strain (AID 163);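 further: 0% = growth of vehicle-only control cultures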; conditions: S. cerevisiae CLN2oe strain, stronger effect = higher value
Method in brief: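 Whole-cell yeast growth assay. A strain engineered for altered cell-cycle control received compound, and inhibition relative to vehicle-treated cultures was recorded.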

[10] = NCI Yeast Anticancer Drug Screen. Data for the cln2 rad14 strain (AID 165);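 further: 0% = growth equal to vehicle treated cultures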; conditions: S. cerevisiae cln2 rad14 strain, stronger effect = higher value
Method in brief: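 Yeast strain cln2 rad14, bearing defects in cell cycle control and DNA repair, serves as the test system; values reflect growth inhibition compared with vehicle.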

[11] = NCI Yeast Anticancer Drug Screen. Data for the bub3 strain (AID 167); conditions: S. cerevisiae bub3 mutant strain, stronger effect = higher value
Method in brief: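 Yeast carrying a defined mutation is treated with each compound, and growth is compared with that of vehicle-exposed cells to give inhibition.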

[12] = NCI Yeast Anticancer Drug Screen. Data for the wt2 strain (AID 169);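 further: 0% = growth of vehicle-treated yeast cultures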; conditions: S. cerevisiae wt2 strain growth inhibition, stronger effect = higher value
Method in brief: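 Treated yeast vs. vehicle-treated yeast: growth inhibition determined.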

[13] = NCI Yeast Anticancer Drug Screen. Data for the mlh1 strain (AID 171);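 further: 0% = growth of vehicle-treated control cultures of the same strain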; conditions: S. cerevisiae mlh1 strain growth inhibition, stronger effect = higher value
Method in brief: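 A yeast strain with a defined genetic lesion serves as the test organism. Cultures receive compound or vehicle, and growth is measured.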

[14] = NCI Yeast Anticancer Drug Screen. Data for the sgs1 strain (AID 173);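 further: 0% = growth of vehicle-only control cultures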; conditions: S. cerevisiae sgs1 mutant, stronger effect = higher value
Method in brief: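 A genetically defined yeast mutant is incubated with the test compound, and its growth is compared to that of the same strain given vehicle.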

[15] = NCI Yeast Anticancer Drug Screen. Data for the mlh1 rad18 strain (AID 175); conditions: S. cerevisiae mlh1 rad18 strain growth inhibition, stronger effect = higher value
Method in brief: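 Steps: expose repair-defective yeast to compound; measure growth; express inhibition against vehicle-treated controls.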

[16] = at 5.0 µM (retest, dose inferred, filed as 0.5)
[17] = at 50.0 µM (retest, dose inferred, filed as 5.0)

Measured: growth inhibition

O=C(O)C1OC1(c1cccc(Cl)c1)c1ccccc1Cl (stereo not drawn)
inactive: [1]; at 1.2 µM -9% | [1]; at 3.7 µM -8% | [1]; at 11.0 µM 13% | [1]; at 33.0 µM 56% | [2]; at 1.2 µM -18% | [2]; at 3.7 µM -15% | [2]; at 11.0 µM -15% | [2]; at 33.0 µM 41% | [3]; at 1.2 µM 0% | [3]; at 3.7 µM 9% | [3]; at 11.0 µM 12% | [3]; at 33.0 µM 25% | [3]; at 100.0 µM 36% | [4]; at 1.2 µM 17% | [4]; at 3.7 µM 16% | [4]; at 11.0 µM 28% | [4]; at 33.0 µM 67% | [5]; at 1.2 µM 1% | [5]; at 3.7 µM 7% | [5]; [16] 43% | [5]; at 11.0 µM 12% | [5]; at 33.0 µM 48% | [5]; [17] 59% | [6]; at 1.2 µM -6% | [6]; at 3.7 µM -13% | [6]; [16] 57% | [6]; at 11.0 µM 2% | [6]; at 33.0 µM 58% | [6]; [17] 61% | [7]; at 1.2 µM -19% | [7]; at 3.7 µM -12% | [7]; at 11.0 µM -11% | [8]; [16] -12% | [9]; at 1.2 µM 15% | [9]; at 3.7 µM 16% | [9]; at 11.0 µM 13% | [9]; at 33.0 µM 39% | [10]; [16] 54% | [11]; at 1.2 µM 0% | [11]; at 3.7 µM -5% | [11]; [16] 30% | [11]; at 11.0 µM 9% | [12]; at 1.2 µM -35% | [12]; at 3.7 µM -20% | [12]; at 11.0 µM -18% | [12]; at 33.0 µM 26% | [13]; at 1.2 µM -26% | [13]; at 3.7 µM -25% | [13]; at 11.0 µM -10% | [13]; at 33.0 µM 37% | [14]; at 1.2 µM -13% | [14]; at 3.7 µM -5% | [14]; at 11.0 µM 1% | [14]; at 33.0 µM 51% | [15]; [16] 47% | [15]; [17] 53%
active: [1]; at 100.0 µM 91% | [2]; at 100.0 µM 93% | [4]; at 100.0 µM 95% | [5]; at 50.0 µM 90.1% | [5]; at 100.0 µM 88% | [6]; at 50.0 µM 92% | [6]; at 100.0 µM 94% | [7]; at 33.0 µM 75% | [7]; at 100.0 µM 91% | [8]; [17] 93% | [8]; at 50.0 µM 93.1% | [9]; at 100.0 µM 93% | [10]; [17] 96% | [10]; at 50.0 µM 90.7% | [11]; at 33.0 µM 70% | [11]; [17] 95% | [11]; at 50.0 µM 89.9% | [11]; at 100.0 µM 92% | [12]; at 100.0 µM 93% | [13]; at 100.0 µM 90% | [14]; at 100.0 µM 90% | [15]; at 50.0 µM 90.5%

COc1cc2c(c(OC)c1OC)-c1c(cc3c(c1OC)OCO3)CC(C)C(C)(O)C2OC(=O)c1ccccc1 (stereo not drawn)
active: [4]; at 100.0 µM 70% | [5]; at 50.0 µM 71.2% | [8]; at 50.0 µM 85.4% | [11]; at 50.0 µM 72.2%
inactive: [1]; at 1.2 µM -26% | [1]; at 3.7 µM -15% | [1]; at 11.0 µM -25% | [1]; at 33.0 µM -22% | [1]; at 100.0 µM 47% | [2]; at 1.2 µM -16% | [2]; at 3.7 µM -26% | [2]; at 11.0 µM -10% | [2]; at 33.0 µM 7% | [2]; at 100.0 µM 3% | [3]; at 1.2 µM -2% | [3]; at 3.7 µM -19% | [3]; at 11.0 µM -26% | [3]; at 33.0 µM -21% | [3]; at 100.0 µM 5% | [4]; at 1.2 µM -5% | [4]; at 3.7 µM -9% | [4]; at 11.0 µM -14% | [4]; at 33.0 µM -17% | [5]; at 1.2 µM -53% | [5]; at 3.7 µM -18% | [5]; [16] -3% | [5]; at 11.0 µM -25% | [5]; at 33.0 µM -17% | [5]; [17] 40% | [5]; at 100.0 µM 50% | [6]; at 1.2 µM -2% | [6]; at 3.7 µM 12% | [6]; [16] -8% | [6]; at 11.0 µM 16% | [6]; at 33.0 µM 12% | [6]; [17] 13% | [6]; at 50.0 µM 55.5% | [6]; at 100.0 µM 34% | [7]; at 1.2 µM 9% | [7]; at 3.7 µM 1% | [7]; at 11.0 µM -5% | [7]; at 33.0 µM -4% | [7]; at 100.0 µM 33% | [8]; [16] 19% | [8]; [17] 68% | [9]; at 1.2 µM 27% | [9]; at 3.7 µM 17% | [9]; at 11.0 µM 16% | [9]; at 33.0 µM 20% | [9]; at 100.0 µM 45% | [10]; [16] 10% | [10]; [17] 68% | [10]; at 50.0 µM 50.2% | [11]; at 1.2 µM -8% | [11]; at 3.7 µM 11% | [11]; [16] -2% | [11]; at 11.0 µM 10% | [11]; at 33.0 µM 22% | [11]; [17] 49% | [11]; at 100.0 µM 36%
